In PubChem BioAssay (NCI):
About 79,000 compounds went through this panel and 15% of them were active in at least one assay; those are over-represented in the sample as a whole. Values without a mark were called inactive. Activity calls are given as the source filed them. No stated cut-off is given here; in the data, active means growth inhibition above about 70%; inactive means the rest.

Assay: NCI Yeast Anticancer Drug Screen. Data for the sgs1 mgt1 strain (AID 161);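 further: 0% = growth of cultures given vehicle only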
Conditions: S. cerevisiae sgs1 mgt1 strain, at 50.0 µM, hits give high values
Method in brief: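 Compounds are added to genetically altered yeast, and growth is compared with cultures given vehicle alone to give percent inhibition.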

Row | SMILES | growth inhibition
1 | O=C(O)C(Sc1ccccc1)c1ccccc1 (stereo not given) | -0.05%
2 | NC(Cc1ccc(S(=O)(=O)O)cc1)C(=O)NC(Cc1ccc(S(=O)(=O)O)cc1)C(=O)NC(Cc1ccc(S(=O)(=O)O)cc1)C(=O)O (stereo not given) | 27.1%
3 | COc1ccc(CCNC(=O)CCC2CCN(CCc3ccc(OC)c(OC)c3)CC2)cc1OC | 1.65%
4 | OC1(c2ccccc2)C(c2ccccc2)=C(c2ccccc2)C(c2ccc(CCCCCCCCc3ccc(C4=C(c5ccccc5)C(O)(c5ccccc5)C(c5ccccc5)=C4c4ccccc4)cc3)cc2)=C1c1ccccc1 (stereo not given) | -7.5%
5 | S=C(c1ccccc1)N1CCCCC1 | 0.45%
6 | N#CC1(Cl)CC2CC1C1N=NN(c3ccccc3)C21 (stereo not given) | -0.25%
7 | Fc1ccc2nncc(SCc3ccc(Cl)c(Cl)c3)c2c1 | 3.8%
8 | CON(C)C(C#N)=C(C#N)C#N | 21.1%
9 | CCC(/C(=N/NC(=O)C[N+](C)(C)C)c1ccccc1)C1OC(=O)c2ccccc21 (stereo not given) | 16.1%
10 | N#Cc1ccc(NN=NCCOCCCl)cc1 | 17.9%
11 | Nc1nc(N)nc(C2C=CCCC2)n1 (stereo not given) | -13%
12 | COC(=O)NS(=O)(=O)C1=Cc2cccc3cccc1c23 | 9.25%
13 | CCCN1C(=O)c2cc(=O)n(Cc3ccccc3)c(O)c2C1C (stereo not given) | 4.7%
14 | O=C1CCC(=O)N2C(=O)CCC(=O)N12 | -18.9%
15 | COC(=O)CC/C=N/NC(N)=O | 7.7%
16 | BrC1=C(c2ccccc2)C2CCCCC2C1(Br)c1ccccc1 (stereo not given) | 97.8% (active)
17 | CC(C)CCC(=S)N1CCN(c2ccccc2)CC1 | 2.2%
18 | CCCCNC(=O)Oc1c(Cl)cc(Cl)c(Cl)c1[N+](=O)[O-] | 17.9%
19 | [N-]=[N+]=Nc1nc2c(N)ncnc2n1C1OC(CO)C(O)C1O (stereo not given) | 6.15%
20 | Cc1ccccc1OCC1COCN(C(C)(C)CO)CO1 (stereo not given) | -5.5%

Row | SMILES | growth inhibition
21 | O=C1c2ccccc2CC12Cc1cc3c(cc1C2=O)CCC3 (stereo not given) | -17.2%
22 | Brc1ccccc1/C=N\N=C\c1ccccc1Br | 12.2%
23 | O=C(CC1NCCS1)OCc1ccc(Br)cc1 (stereo not given) | 9.8%
24 | CCCCCCCC(N)=O | 8.4%
25 | CN(C)NC(=O)CC#N | -4.45%
26 | Cc1ccc2c(c1)C(C(C)C)CCC2(C)C (stereo not given) | 2.95%
27 | CC(=O)NC(C=O)C(O)C(O)C(O)C(=O)O (stereo not given) (tested in a mixture with another compound) | -22.2%
28 | CCS(=O)(=O)C(S(C)(=O)=O)S(=O)(=O)C(C)C (stereo not given) | 8.45%
29 | CN1CCC2(C1)C1CC3CC(C1)CC2C3 (stereo not given) | -8.5%
30 | Cn1c(CC(O)(C(F)(F)Cl)C(F)(F)Cl)cc(=O)n1-c1ccccc1 | 8.7%
31 | CC(=O)NC1c2ccccc2Oc2c(C)cccc21 (stereo not given) | 1.7%
32 | C[C@@]1(NC(=O)Cc2ccccc2)C(=O)N2CCS[C@@]21c1ccccc1 | -20.6%
33 | CC(C)CCCC(C)C1CCC2C3C(=O)C=C4CC(OC(=O)CCC(C)C)CCC4(C)C3CCC12C (stereo not given) | 25.3%
34 | CN(CC(=O)O)C(=N)N | -19.9%
35 | OCCOc1ccc(Cl)cc1Cl | -18.2%
36 | COc1cc([N+](=O)[O-])cc(C(C)=O)c1O | 31.5%
37 | CCn1ncc2ccc(N(CO)CO)cc21 | -13.6%
38 | Cn1c(=O)c2c(-c3ccccc3)onc2n(C)c1=O | 22.4%
39 | Cn1c(=O)[nH]nc(Br)c1=O | -9%
40 | [N-]=[N+]=NC1CC(n2cc(Cc3ccccc3)c(N)nc2=O)OC1CO (stereo not given) | 11.4%
